High-throughput results deposited in PubChem BioAssay by National Center for Advancing Translational Sciences (NCATS).
Pf Dd2 growth: blocks in vitro growth of P. falciparum Dd2. AID 1347417. Potency, µM (titrated, usually from 28.9 µM), for inactives: at the top dose activity, negative = inhibition, most hits filed as inhibitors. P. falciparum Dd2 growth, SYBR Green, 72 h. hit rate 4.3% among 120,000; active means well fitted inhibition curve with a large enough effect;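 further: plate controls were DMSO vehicle for no effect and reference drug for full effect; nearly all actives have a fitted effect of over 65% in size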
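Infected erythrocytes (Dd2, 0.3% parasitemia, 2.5% hematocrit final) are added to compound in RPMI-1640/Albumax II medium, grown 72 h at 37C in low oxygen, then lysed with saponin/Triton-X containing SYBR Green and read by fluorescence.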
An asterisk follows results filed as active; i = inactive; [ ] = dose if it differs, or a comment. This excerpt belongs to a sample that is enriched for hits. Potency means the concentration at half of the fitted maximal effect.

SMILES	Pf Dd2 growth
CCOc1ccccc1CN1CCc2n[nH]c(=O)n2CC1	i
CCn1nccc1C(=O)N1CC(c2nc(CCOCC3CC3)no2)C1	0.3%
COCCn1ncc(N2CCC(C(=O)NCc3ccc(OC)c(OC)c3)C2)cc1=O (configuration not stated)	-12.0%
CC1=C[C@@H](CNC(=O)CC(C)(C)CC(=O)O)[C@H](C(C)C)C[C@H]1Cc1nc2ccc(C)cc2[nH]1	8.91µM*
Cc1noc(C)c1CNCC1(CO)C[C@@H](O)[C@@H](O)C1 (some centres not stated)	-9.9%[44.1 µM]
Cc1cnc(CC2CCCN(C(=O)Cc3ccccc3)C2)n1C(C)C (configuration not stated)	4.47µM*
O=C(NCc1nc(-c2ccncc2)n[nH]1)[C@H]1CCC[C@H](O)C1	-2.3%
CCc1ccc(Nc2ncnc3c2cnn3-c2cc(Cl)ccc2C)cc1	10µM*
CC(=O)Nc1ccc(C2(C(=O)O)CCCCC2)cc1	3.4%
COc1ccc(OC(=O)N2CCC(Oc3ccc4c(cnn4CCC(=O)O)c3)CC2)cc1	-19.2%[44.1 µM]
Cc1cc(C)n2nc(-c3ccc(Cl)cc3)nc2n1	i
COCCNC(=O)C[C@@H]1C[C@@H](C(C)C)[C@H](CNC(=O)c2cnccn2)C=C1C	2.2%[44.1 µM]
CC(=O)c1ccc(NC(=O)CC2Nc3cccc4cccc(c34)NC2=O)cc1 (configuration not stated)	-0.9%
CCc1nc2c(c(-c3ccc(Cl)cc3)n1)CN(Cc1ccc(C)cc1)CC2	-17.3%
CC(C)CS(=O)(=O)c1ncc(CN(C)Cc2cnn(C)c2)n1Cc1ccccc1	-17.7%
Cc1cccnc1CN1C[C@@H](F)[C@@H](OCc2nc3ccc(F)cc3[nH]2)C1	i
C[C@@H](NC(=O)c1cnccn1)c1onc(-c2ccc(F)cc2)c1C(=O)O	18.8%[44.1 µM]
CC1Oc2ccc(NC(=O)c3ccc(F)cc3F)cc2CN(Cc2ccc(Cl)cc2)C1=O (configuration not stated)	-18.4%
CN1CCCCCC(O)c2cc(C(=O)NCCCc3ccccc3)ccc21 (configuration not stated)	-18.3%
Cc1cc(C)c(Cn2c(C(O)c3ccccc3)nc3ccccc32)c(C)c1 (configuration not stated)	3.16µM*
CC1(C(=O)NCCc2ccccn2)CCc2cnc(NCc3ccccc3)nc21 (configuration not stated)	-21.0%[44.1 µM]
Cc1cccc(NC(=O)CSc2ncc3c(n2)-c2cc(Cl)ccc2N(C)S3(=O)=O)c1C	i
CCOC(=O)N1CCc2c(sc3c2c(=O)n(Cc2ccccc2)c(=O)n3CC(=O)Nc2ccc(F)cc2)C1	-19.5%
COc1cccc(C(=O)N2CCC3(CC2)NC(=O)N(Cc2ccccc2)C3=O)c1OC	8.91µM*
C=CCNC(=O)C(NC(=O)c1ccc(OC)cc1)C1CCN(C(=O)c2ccccc2C)CC1 (configuration not stated)	i
SMILES	Pf Dd2 growth
O=C(CN1C(=O)NC2(CCOCC2)C1=O)N1CCN(c2ccccc2F)CC1	i
O=C1CC2(CCN([S+](=O)([O-])c3cccs3)CC2)Oc2ccccc2N1	-24.9%
COc1ccccc1CC(=O)N1CCCc2ncc(C(=O)N(C)c3ccccc3)cc21	-3.5%[44.1 µM]
COC[C@@H]1CN(C(=O)c2cn[nH]c2C)C[C@H]1c1ccncc1	19.1%
CCC(=O)N1CCc2cc(Br)cc(S(=O)(=O)NCc3ccccc3)c21	i
CC(C)NC(=O)NC[C@H]1C[C@@H]2CCN1C[C@@H]2CN(C)Cc1ccccc1	-23.8%[44.1 µM]
CC1CCN(S(=O)(=O)c2ccc3nc(-c4cccnc4)cc(C(=O)NCCCOC(C)C)c3c2)CC1	i
Cc1ccc(C)c(N2CCN(C(=O)C3CCN(S(=O)(=O)c4ccc5[nH]c(=O)oc5c4)CC3)CC2)c1	5.62µM*
COc1ccc(NC(=O)c2c(NC(=O)COc3ccc(Cl)cc3)sc3c2CCCCC3)cc1	3.16µM*
CC(C)NC(=O)c1ccccc1OCC1CCCN(C2CCCC2)C1 (configuration not stated)	-5.8%
Cc1cccc(Nc2nc(N)nc(CN3CC[C@@H](N)[C@H](O)C3)n2)c1	-1.1%
O=C(Nc1ccc(Oc2ccccc2F)cc1)C1CCCCN1C(=O)c1cccnc1 (configuration not stated)	-20.2%
COc1ccc2c(CNCCc3ccco3)c(C(=O)O)n(Cc3ccc(C)cc3)c2c1	i
CCOc1ccc(NC(=O)Cn2cc(C(=O)C3CC3)c3ccccc32)cc1	4.6%
COc1ccccc1CN1CCC(CNC(=O)c2cnn(-c3ccc(Cl)cc3)c2C2CCN(C(=O)OC(C)(C)C)CC2)CC1	1.26µM*
O=C(Nc1ccc(F)cc1)[C@@H]1C[C@@H](c2cccc(C(F)(F)F)c2)N(CC2CCOCC2)C1	-35.6%
CCC(=O)N1CCN(c2nc3c(s2)CC(C(=O)Nc2ccc(F)cc2F)CC3)CC1 (configuration not stated)	5.01µM*
Cc1cccc(-c2nc(CN3C(=O)CN=C(c4ccccc4)c4ccccc43)c(C)o2)c1	-21.6%
Cc1ccc(C(=O)NC[C@H]2O[C@@H](CC(=O)N3CCN(c4ccc(F)cc4)CC3)[C@H](O)[C@@H]2O)cc1	1.0%
CCOc1ccccc1CN1CCC2(CCN(C(=O)Nc3ccccc3)CC2)Oc2ccccc21	7.08µM*
CCOCc1nc(C2CCCN2S(=O)(=O)c2cccs2)no1 (configuration not stated)	-0.5%
Cc1noc(C)c1-c1cc(-c2ccccc2C(F)(F)F)cn2cncc12	6.31µM*
COc1cccc(CNC(=O)c2cc3c(=O)[nH]c(C)cn3n2)c1	i
COc1ccc(OCC(=O)NCC(c2ccc(OC)cc2)N2CCOCC2)cc1 (configuration not stated)	-0.8%
Cc1cccc(CNC(=O)[C@@H]2COCC(=O)N2Cc2ccc(F)cc2)c1	4.9%
SMILES	Pf Dd2 growth
O=C(NC1CCNCC1)C1CCN(c2nc(-c3ccccc3)nc3c2CCC3)CC1	-10.7%
COc1ccccc1-c1nc(C2CC(=O)N(C3CCCCC3)C2)no1 (configuration not stated)	i
O=C(NC1CCCCC1)c1cc2c(s1)CCN(C(=O)c1ccc(F)cc1)C2	i
O=C1NC(=NC2CCCC2)C2(CCN([S+](=O)([O-])c3cccc(C(F)(F)F)c3)CC2)N1c1cc(F)cc(F)c1	-7.5%
Cc1sc2ccn(CC(C)C)c(=O)c2c1C(=O)O	-17.4%
COCc1noc([C@@H]2CN(Cc3ccc(F)c(OC)c3)C[C@H]2C(N)=O)n1	-0.5%
Cc1cc(=O)c(C(=O)N2CCC3(CC2)CC(C(=O)O)N(C)C3)c(C)[nH]1 (configuration not stated)	-9.1%
O=C(c1ccc(F)cc1F)N1CCC2(CC1)OCC(C(=O)N1CCCC1)N2C(=O)c1ccco1 (configuration not stated)	-2.7%
O=C(Cc1ccccc1)NCC1CN(C(=O)Cc2cccc(Oc3ccccc3)c2)CC12CN(c1ccccc1)C2 (configuration not stated)	-13.5%
CCOc1ccc(CNC(=O)c2ccc3c(c2)N(CC)CCS3)cc1	36.2%
COCC1(c2nc(C3CCOCC3)nn2C(C)(C)C)CC1	5.9%
COc1cccc(NC(=O)CSc2nc(-c3ccccc3)nc3c2Cc2cc(Cl)ccc2O3)c1	25.0%
O=C1[C@H]2CN(Cc3ccc(Cl)cc3)C[C@H]2C(=O)N1CCc1ccccc1	-13.3%
O=C(Nc1ccc(C(F)(F)F)cc1)c1cc(S(=O)(=O)NC2CCCCCC2)ccc1F	5.62µM*
CCc1ccc(C(=O)c2cn(CC(=O)Nc3cccc(OC)c3)c3ccc(OC)cc3c2=O)cc1	12.6µM*
COCCN1CCCCC(CC(=O)Nc2ccc(C)c(F)c2)C1=O (configuration not stated)	-20.0%
COCC(=O)N[C@H]1C[C@@H](CO)N(Cc2scnc2C)C1	i
